The list is not random: actives were taken first. Their share in the collection is about 13%.
USP17 inh = human USP17-like deubiquitinase inhibition | A8MUK1 | purified USP17, Ub-rhodamine cleavage fluorescence, 3 h | hit rate 6.5% among 47,000 | AID 1645855 | inhibition, % at 50 µM
USP8 inh = blocks human USP8 ubiquitin-rhodamine cleavage; P40818; purified USP8, Ub-rhodamine cleavage fluorescence, 30 min; inhibition, % at 20 µM; hit rate 4.2% among 47,000
USP30 block = blocks human USP30 ubiquitin-rhodamine cleavage. inhibition, % at 25 µM. purified USP30, Ub-rhodamine cleavage fluorescence. hit rate 5.3% among 47,000
USP28 inh = human USP28 deubiquitinase inhibition. Q96RU2. purified USP28, Ub-rhodamine cleavage fluorescence, 30 min. inhibition, % at 25 µM. hit rate 3% among 47,000
USP10 block = human USP10 deubiquitinase inhibition; Q14694; purified USP10, Ub-rhodamine fluorescence, 60 min; inhibition, % at 20 µM; hit rate 1.1% among 47,000
USP7 inh = inhibitors of human USP7 deubiquitinase; purified USP7, Ub-rhodamine cleavage fluorescence; AID 1645854; inhibition, % at 20 µM; hit rate 0.3% among 47,000
Starred values were filed as active, the others as inactive. No stated cut-off is given here; in the data, active means inhibition above about 30%; inactive means the rest.

SMILES | USP17 inh | USP8 inh | USP30 block | USP28 inh | USP10 block | USP7 inh
CN(c1ccccc1)S(=O)(=O)c1cccc(NS(=O)(=O)c2ccc(Cl)c(C(=O)O)c2)c1 | 0 | -42 | -14 | 2 | 12 | 5
O=C(CN1CCCC(c2nc3ccccc3s2)C1)Nc1ccc2[nH]c(=O)[nH]c2c1 (centres undefined) | 0 | -20 | 0 | 2 | 0 | -6
Cc1ccc(CN2CC[C@@H]3[C@@H](CO[C@H]3CNS(C)(=O)=O)C2)o1 | -7 | -51 | -2 | -2 | 0 | 0
COc1ccc(NC(=O)Cn2cc(C(=O)c3ccccc3)c(=O)c3cc4c(cc32)OCCO4)cc1 | -20 | 10 | -33 | -23 | 11 | 1
Cc1ccc2c(c1)C(=O)NC1(CCN(C(=O)Cc3ccccc3)CC1)N2C | -1 | -4 | 8 | 3 | 2 | 2
COc1cc(C(=O)Nc2cccc(CCc3nc4ccc(C)cc4[nH]3)c2)cc(OC)c1OC | -22 | -31 | -20 | -12 | -5 | 1
Cc1ccc(NC(=O)Cn2c(Nc3ccc(F)cc3)nc(C)cc2=O)cc1 | 78* | 14 | 67* | 10 | 11 | 0
C[C@@H](C(=O)Nc1ccc2c(c1)OCO2)n1c(=O)[nH]c2ccccc2c1=O | 2 | 85* | 19 | 6 | 9 | 5
O=C(Nc1ccc(N2CCN(c3ccccc3)C2=O)nc1)C1CCOC1 (centres undefined) | 26 | -27 | 35* | 10 | -1 | 2
Cn1ccc2c(cc(C(=O)NC3CCCCCC3)n2C)c1=O | -18 | -130 | -14 | -4 | 3 | 0
CSc1cccc(NC2c3ccccc3C(=O)N2c2ccccc2C)c1 (centres undefined) | 19 | 2 | 10 | 44* | 6 | 3
CC(C)n1nccc1-c1nccnc1CC1CCN(C(=O)C(C)(C)C)CC1 | -23 | -195 | -57 | -9 | -4 | -1
Cc1nccn1-c1ccc(CNC(=O)c2ccc3c(c2)OCO3)cc1 | 15 | 5 | 20 | 6 | -3 | 0
CCS(=O)(=O)Nc1ccc2c(c1)CCCN2C(=O)c1cccs1 | -7 | 11 | 3 | 0 | -2 | -8
COc1ccc(/C=C/C(=O)Nc2ccc3nc(N4CCN(c5ncccn5)CC4)cc(C)c3c2)cc1 | 43* | 88* | -11 | 0 | 16 | 2
O=c1ccc(-c2noc(CCC3CCCC3)n2)c[nH]1 | -8 | -2 | -1 | 43* | -2 | -31
CCCCOc1ccccc1C(=O)Nc1ccc(OCC)c2ncccc12 | 11 | 44* | 3 | -2 | -4 | -4
O=C(NC(c1ccccc1)c1nnc(-c2ccccc2)o1)c1ccccc1Cl (centres undefined) | 39* | 0 | 32* | 7 | 3 | -9
CC(C)c1cccc(OCCOCCN2CCNCC2)c1 | 8 | 8 | 21 | 48* | -3 | -1
O=C(Cn1cc(C(=O)c2ccccc2)c(=O)c2cc3c(cc21)OCCO3)Nc1ccc(F)cc1 | -24 | 9 | -161 | -39 | 12 | 5
Cc1ccc2nc(-c3ccc(NC(=O)COC(=O)CCC(=O)Nc4sc5c(c4C(N)=O)CCC5)cc3)sc2c1 | -100 | 47* | -412 | -109 | -9 | 8
CC(=O)c1cccc(NC(=O)COc2ncnc3sccc23)c1 | -41 | 39* | -179 | -32 | -4 | 3
COc1ccc(N2CCN(C(=O)CN3C(=O)[C@H]4CCCN4c4ncccc43)CC2)cc1 | 34* | 3 | -74 | -20 | -1 | -6
COc1ccc(CCNC(=O)c2cnn(-c3ccc(F)cc3)c2C2CCNCC2)c(OC)c1 | -39 | -256 | 14 | 13 | -5 | 4
Cc1c(NC(=O)COc2ccc(C3CCCCC3)cc2)cccc1-c1nc2ncccc2o1 | 43* | -7 | 22 | 7 | 6 | 8
Nc1nccnc1CC1CCCN(C(=O)c2ccc3nc[nH]c3c2)C1 (centres undefined) | -16 | -14 | -26 | -16 | -4 | -2
COc1ccc2cc1Oc1cc(ccc1OC)C(O)C13SSC4(C(=O)N1C)C(O)C1=COC=CC(OC2=O)C1N4C3=O (centres undefined) | -32 | -2 | 73* | -10 | -4 | -1
O=C(NCC1(c2ccccc2)CCC1)c1nc2n(n1)-c1ccccc1S(=O)(=O)N2 | 9 | -3 | 22 | 17 | 39* | 10
